IL-1B inflam inh = inflammasome signaling inhibition, IL-1 beta readout; THP-1 LPS/ATP IL-1B secretion, AlphaLISA, 16 h; active compounds read low; activity change, % at 57.5 µM; 4.7% of 360,000 active; AID 743279; in the data active = activity change below about -50%; inconclusive = mostly about -30% to -49%
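THP-1 cells pretreated 1 hr with compounds (up to 57.5 uM final), then stimulated with LPS (250 ng/mL final) plus ATP (1.25 mM final); secreted IL-1B measured by AlphaLISA after 16 hr, decreased signal indicating inhibition.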
ATXN viability = viability counter-screen for ATXN expression inhibitors. S2 cells (HEK-293 line with an ATXN2-luciferase reporter) viability, CellTiter-Fluor protease fluorescence, 24 h. Potency, µM (top dose mostly 56.7 µM), hits mostly cytotoxic. 0.49% of 400,000 active. AID 651635; note: nearly all actives have a fitted effect of over 40% in size
Integrin act MD = integrin-mediated muscular dystrophy alleviation activation; 0.064% of 350,000 active; alpha7betagal myoblasts, beta-gal FDG fluorescence, 48 h; Potency, µM (series often up to 38.3 µM), hits mostly activators; note: nearly all actives have a fitted effect of over 60% in size
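Alpha7betagal+/- myoblasts (passage 13) were plated 16-24 hr, then exposed to compounds (1:260 dilution of DMSO stock) for 48 hours at 37C. After MPER lysis, β-galactosidase reporter activity was read as FDG fluorescence (ex 480/em 540) after 30 minutes.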
ATXN2 expr inh = ATXN2 expression inhibition; 0.72% of 360,000 active; Potency, µM (series often up to 57 µM), usual class: inhibitors; HEK-293 ATXN2-luciferase reporter, luminescence, 24 h; note: nearly all actives have a fitted effect of over 55% in size
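qHTS (up to 57 uM final) was run with 24 h compound exposure of reporter cells at 37 °C. Each well was multiplexed: SteadyGlo luminescence measured ATXN2-luciferase expression after a fluorogenic Gly-Phe-AFC viability readout (25 uM final).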
DRD3 agonist = agonists of human D3 dopamine receptor; P35462; D3R DiscoveRx beta-arrestin cells, luminescence, 90 min; AID 652048; max activation, %; 0.58% of 410,000 active; in the data active = max activation above about 30%
Target sequence (P35462 whole entry, looked up): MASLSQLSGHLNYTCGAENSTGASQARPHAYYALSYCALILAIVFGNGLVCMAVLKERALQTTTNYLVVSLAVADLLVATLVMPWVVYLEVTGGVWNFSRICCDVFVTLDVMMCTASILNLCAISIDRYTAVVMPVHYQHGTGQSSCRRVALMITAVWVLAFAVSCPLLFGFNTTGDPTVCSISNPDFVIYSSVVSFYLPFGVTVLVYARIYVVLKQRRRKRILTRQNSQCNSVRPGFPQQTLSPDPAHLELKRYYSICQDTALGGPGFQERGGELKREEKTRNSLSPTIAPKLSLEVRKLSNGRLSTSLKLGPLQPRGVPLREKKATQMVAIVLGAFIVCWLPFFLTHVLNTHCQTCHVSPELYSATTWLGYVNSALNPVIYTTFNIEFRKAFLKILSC
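Agonist mode: compounds and dopamine controls were applied to plated cells for 90 min at 37 degrees C after an overnight attachment at 1500 cells/well. Luminescent read-out followed 30 - 60 minutes at room temperature with DiscoveRx detection reagent.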
DRD3 antagonist = blocks the human D3 dopamine receptor; D3R cells, DiscoveRx beta-arrestin luminescence, antagonist mode; active compounds read low; max response, negative = inhibition, %; 2.5% of 360,000 active; AID 652054; in the data active = max response below about -50%; inconclusive = no clear call, values can overlap the other calls
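Cells plated overnight at 1500 cells/well, then exposed to library compounds with dopamine controls for 90 minutes at 37 degrees C. DiscoveRx reagent added for 30–60 minutes at room temperature; luminescence read, quantitative HTS format.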
Numbers stand for hits; i = inactive; ? = inconclusive; nt = no result given; [ ] = another dose, or the depositor's remark. Compounds with a hit are over-represented: about 7% of the library has one in this group of screens. Unless noted, calls come from the whole dose curve; as a rule, active = well fitted curve in the direction sought with a large enough effect; inconclusive = small, poorly fitted or top-dose-only effect, or another doubt; inactive = no such curve, though single readings can be large; an effect the other way counts as inactive or inconclusive.

SMILES | IL-1B inflam inh | ATXN viability | Integrin act MD | ATXN2 expr inh | DRD3 agonist | DRD3 antagonist
O=C(NS(=O)(=O)Oc1cccc(F)c1)OC[C@@H]1CCCN2CCCCC12 (stereo not given in full) | i | i | i | i | i | i
Cc1cc(C)cc(NC(=O)CSc2ccc(-c3cccs3)nn2)c1 | -72 | i | i | i | i | i
FCCCOc1ccc(/C=N/OCc2c(Cl)cccc2Cl)cc1 | i | i | i | i | i | -65
NC1=C(Cl)C(=O)c2ccccc2C1=O | i | ? | i | ? | i | i
CCCc1nnc(NC(=O)CCS(=O)(=O)c2ccccc2)s1 | -58 | i | i | i | i | i
CCN(CC(=O)Nc1cc(Cl)ccc1C)c1ncnc2sc(C)c(C)c12 | -61.2 | i | i | i | i | i
Cc1cc(C)nc(N/N=C2/CCCC/C2=C\c2ccccc2)n1 | ? | ? | i | 0.95µM | i | i
CCOC(=O)C(C(=O)OCC)N(C#N)c1nc(N(C)C)nc(N(C)C)n1 | -100 | i | i | i | i | i
COc1cc(NC(=O)COC(C)=O)c(C)cc1[N+](=O)[O-] | i | i | ? | i | i | i
O=C1C=C(c2ccccc2C(F)(F)F)C[C@@H](c2ccc3c(c2)OCO3)C1 | i | i | i | i | i | i
COC(=O)Cc1ccc(NC(=O)c2ccc(C(C)(C)C)cc2)cc1 | -50 | i | i | 0.79µM | i | i
Cc1cc(NC(=O)CCC(=O)N(CC(=O)NC2CCCC2)Cc2ccco2)no1 | i | i | i | i | i | i
O=C(NCC1CCCO1)c1ccccc1OCc1ccc(F)cc1 (stereo not given) | i | ? | i | i | i | -66
O=C(C1=C(O)C(=O)N(Cc2ccco2)C1c1cccc([N+](=O)[O-])c1)c1ccco1 (stereo not given) | i | i | i | i | i | i
CC(=O)N1CCc2cc(Br)cc(S(=O)(=O)N3CCN(c4cccc(C)c4)C(C)C3)c21 (stereo not given) | nt | i | nt | i | i | nt
NC(=O)C1CCN(C2=C(NS(=O)(=O)c3ccccc3)C(=O)c3ccccc3C2=O)CC1 | i | i | i | i | i | i
CC(=O)NC1(C2CCCCC2=O)CCCCC1 (stereo not given) | i | i | i | i | i | -64.7
COc1cc(C(=O)N/N=C/c2sc(=O)n(-c3ccccc3)c2Cl)cc(OC)c1OC | -70.9 | ? | i | i | i | i
COCCCNc1nc2cc(OC)c(OC)cc2c2nc(-c3ccccc3)nn12 | i | i | i | i | i | i
COc1ccc2c(c1)c(CC(=O)OCC(=O)O)c(C)n2C(=O)c1ccc(Cl)cc1 | i | i | nt | i | i | -54.2
N#Cc1cc(-c2ccc(Cl)cc2)cn(Cc2c(Cl)cccc2Cl)c1=O | i | i | ? | i | i | -50.3
Cc1ccc(NC(=O)c2cc(N3C(=O)C=CC3=O)ccc2N2CCOCC2)cc1Cl | -57 | ? | i | ? | i | i
CCOC(=O)[C@]12CCC=C1N(Cc1ccccc1)C(=O)[C@H](CC(=O)NCc1ccccc1)C2 | i | i | nt | i | i | ?
Cc1ccc(NC(=S)NCCSc2ccc(Cl)cc2)c(C)c1 | i | i | i | i | i | i
CS(=O)(=O)Nc1ccc(C(=O)NCCSC2CCCCC2)cc1 | i | i | i | i | i | i
O=C(NC(Cc1ccccc1)c1nc2ccccc2[nH]1)c1ccc(Cl)c([N+](=O)[O-])c1 (stereo not given) | -165 | ? | i | nt | i | -63
CC(C)Cc1ccc(C(C)/C=C2/CCC(CN3CCCCC3)C2=O)cc1 (stereo not given) | -106.2 | nt | i | ? | i | i
CCCCNC(=O)C1CCN(C/C(C)=C/c2ccccc2)CC1 | i | i | i | i | i | -66

From PubChem
